Bioassay records as filed in PubChem.
Compounds with a hit are over-represented: about 11% of the library has one in this group of screens.
Pf growth 48h – Primary qHTS for delayed death inhibitors of the malarial parasite plastid, 48 hour incubation | P. falciparum luciferase growth in erythrocytes, 48 h | Potency, µM (doses to about 28.7 µM), for inactives: top-dose activity change, negative = inhibition, actives largely listed as inhibitors | hit rate 5.9% among 310,000 | AID 504832, 2011
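Firefly luciferase activity from engineered P. falciparum reports growth; inhibitors lower the luminescent signal. Cultures contained 2% hematocrit erythrocytes at 0.1% final parasitemia.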
Pf growth 96h – Primary qHTS for delayed death inhibitors of the malarial parasite plastid, 96 hour incubation; hit rate 6.9% among 320,000; AID 504834, 2011; P. falciparum luciferase reporter growth, 96 h; Potency, µM (doses to about 28.7 µM), without a hit: at the highest dose activity change, negative = inhibition, usual class: inhibitors
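Infected RBCs, 2% Hct / 0.05% parasitemia final; luciferase-reporter P. falciparum; cpd 96 h, 37 C, 5% CO2; luciferase detection reagent; luminescence.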
AmpC inh detg – qHTS Inhibitors of AmpC Beta-Lactamase (assay with detergent); P00811; AmpC hydrolysis of nitrocefin, absorbance 480 nm, 0.01% Triton; Potency, µM (series often up to 114 µM), inactives show at the highest dose activity change, negative = inhibition, most hits filed as inhibitors; hit rate 0.041% among 370,000;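 note: 0% = no-compound wells and -100% = no-enzyme wells; nearly all actives have a fitted effect of over 25% in size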
Target sequence (P00811 whole entry, looked up): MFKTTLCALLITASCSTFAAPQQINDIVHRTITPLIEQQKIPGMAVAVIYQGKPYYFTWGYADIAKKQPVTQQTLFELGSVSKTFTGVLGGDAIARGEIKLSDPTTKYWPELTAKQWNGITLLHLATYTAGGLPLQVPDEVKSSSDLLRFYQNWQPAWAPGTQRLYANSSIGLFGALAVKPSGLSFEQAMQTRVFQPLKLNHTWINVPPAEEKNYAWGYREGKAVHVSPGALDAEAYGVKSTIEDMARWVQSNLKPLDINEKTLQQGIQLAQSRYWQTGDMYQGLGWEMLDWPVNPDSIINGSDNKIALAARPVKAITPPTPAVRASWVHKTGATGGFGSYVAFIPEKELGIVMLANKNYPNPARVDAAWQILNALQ
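AmpC (5.3 nM in the dispensed reagent) in 20 mM phosphate pH 7.0 with 0.01% (detergent screen) or 0.0001% Triton X-100 was preincubated with compounds for 15 min at room temperature. Nitrocefin was then added from an 800 uM solution, and hydrolysis was followed at 480 nm.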
AMA1 RON2 block – qHTS for Inhibitors of AMA1-RON; Towards Development of Antimalarial Drug Lead: Primary Screen | Plasmodium falciparum AMA1 (3D7) - RON2 peptide interaction | AlphaScreen AMA1-biotinylated RON2 peptide binding | Potency, µM (top dose mostly 58.2 µM), without a hit: top-dose activity change, negative = inhibition, actives largely listed as inhibitors | hit rate 0.2% among 360,000;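 note: 0% = vehicle wells and -100% = peptide control; nearly all actives have a fitted effect of over 45% in size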
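AMA1 (3D7) with his tag at 25 nM final met compounds first, then biotinylated RON2 peptide at 25 nM; detection used donor plus acceptor beads, 10 µg/mL apiece, read by AlphaScreen after 30 min at room temperature.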
HCV inh – qHTS Assay for Inhibitors of Hepatitis C Virus (HCV); hit rate 3.4% among 340,000; AID 651820, 2012; Potency, µM (highest dose often 41.8 µM), for inactives: top-dose activity change, negative = inhibition, hits mostly inhibitors; Huh7.5.1 HCVcc-Cre infection, luciferase reporter, 44 h
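Whole-lifecycle infectious HCVcc-Cre system; cells 1,000/well, compound then virus (~0.5 moi) added 4 h after plating, 44 h culture. Luciferase read 15 sec following 15 min substrate incubation, room temp.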
AmpC no deterg – qHTS Inhibitors of AmpC Beta-Lactamase (assay without detergent); AID 485341, 2010; AmpC nitrocefin hydrolysis, absorbance 480 nm, 0.0001% Triton; Potency, µM (top dose mostly 57.1 µM), for inactives: at the highest dose activity change, negative = inhibition, hits mostly inhibitors; hit rate 0.52% among 330,000;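 note: plate controls were no compound for no effect and no enzyme for full effect; nearly all actives have a fitted effect of over 20% in size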
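20 mM phosphate pH 7.0 + 0.01% (detergent screen) or 0.0001% Triton X-100; 5.3 nM AmpC reagent; cpd preinc 15 min RT; nitrocefin (800 uM stock) to start; A480 q20 s × 4 min; Activity was normalised to no-enzyme and no-compound control wells.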
Numbers without * were called inactive; ? = inconclusive; nt = not tested or not shown; [ ] = dose if it differs, or a comment. Calls come from the whole dose curve; as a rule, active = well fitted curve in the direction sought with a large enough effect; inconclusive = small, poorly fitted or top-dose-only effect, or another doubt; inactive = no such curve, though single readings can be large; an effect the other way counts as inactive or inconclusive. Unless noted, % is set by controls: 0 for no effect and ±100 for the full control effect; potency is the fitted concentration of half-maximal effect.

SMILES	Pf growth 48h	Pf growth 96h	AmpC inh detg	AMA1 RON2 block	HCV inh	AmpC no deterg
CN1C[C@@H]2C[C@H]1CN2c1cc2c(cc1F)c(=O)c(C(=O)O)cn2C1CC1	5.4µM*	0.85µM*	nt	nt	nt	nt
Cc1ccc(NC(=O)C2CCC(CNS(=O)(=O)c3cccc4nsnc34)CC2)c(Cl)c1 (stereo not drawn)	nt	nt	8%	nt	nt	nt
COc1ccc(-c2csc(N(CCCN(C)C)C(=O)c3ccc(C)cc3)n2)cc1	8.3µM*	?	?	-25%	25µM*	153%
COc1cccc(OCc2cc(C(=O)N(C)Cc3nc(C)cs3)no2)c1	9%	6.6µM*	0%	18%	-2%	58%
Cc1cccc(OCC(=O)Nc2cccc(OCc3cc(=O)n4cccc(C)c4n3)c2)c1	nt	nt	3%	nt	nt	nt
Oc1ccc(C2C(c3ccccc3)=NN=C(c3ccc(Cl)cc3)N2O)c(O)c1 (stereo not drawn)	?	2.6µM*	?	6%	?	25µM*
CCOC(=O)c1ccc(NC(=O)CC(=O)Nc2ccc3nc4n(c(=O)c3c2)CCCCC4)cc1	nt	nt	-1%	nt	nt	nt
COc1cccc(Nc2nc(-c3cccs3)nc3ccccc23)c1	29%	-72%	?	-10%	?	-29%
O=C(COc1ccc(Cl)cc1Cl)NC(=S)N1CCCc2ccccc21	nt	-5%	9%	-14%	-15%	13%
O=C(Nc1cc([N+](=O)[O-])ccc1N1CCOCC1)c1cccs1	9%	38%	3%	0%	-15%	-3%
CCc1ccc(NCc2cc3ccc(OC)cc3n(CC(=O)Nc3ccccc3C)c2=O)cc1	nt	nt	1%	nt	nt	nt
CCc1ccc(NC(=O)C(=O)NCCc2csc(-c3cccc(F)c3)n2)cc1	nt	nt	25%	nt	nt	nt
CCN1C(=O)C(Cc2nc3ccccc3c(=O)n2-c2ccc(OC)cc2)c2cc(C)ccc21 (stereo not drawn)	nt	nt	-5%	nt	nt	nt
CCCCc1nn2c(=O)cc(COC(=O)c3ccccc3NC(=O)c3cccc(C)c3)nc2s1	nt	nt	-2%	nt	nt	nt
CCOC(=O)c1cc2c(ccn2C)n1Cc1ccc(C#N)cc1	-4%	4.1µM*	10%	?	-18%	-26%
Brc1ccc(-c2ccc(/C=N/Nc3nc(N4CCOCC4)nc(N4CCOCC4)n3)o2)cc1	12µM*	11%	1%	-4%	?	-5%
O=C(N/N=C/c1ccc(Br)s1)c1c[nH]c2ccccc12	10%	-26%	-7%	-1%	?	25µM*
CC(C)OC(=O)Cn1c(=O)oc2ccccc21	nt	2.3µM*	4%	-2%	3%	-1%
CC(C)c1cc(Br)ccc1OCCCN1C(=O)NC(C)(C)C1=O	nt	12%	?	7%	13µM*	110%
CCCSc1nnc(CSc2nc(C)cc(C)n2)n1C	-12%	10µM*	?	7%	24%	-10%
COC(=O)C1=C(C)N(Cc2ccccc2)C(=S)N[C@H]1c1cccc(C(F)(F)F)c1	?	43%	-12%	111%	?	-25%
Cc1nnc(SCCn2c(N3CCN(C)CC3)nc3c2c(=O)[nH]c(=O)n3C)s1	nt	-15%	-14%	-3%	2%	-12%
Cc1ccc(-c2c(C(=O)N3CCN(c4cccc(C)c4C)CC3)oc(=O)c3ccccc23)cc1	nt	nt	2%	nt	nt	nt
CCCCNC(=O)CSc1nc2ccccc2nc1Cc1ccccc1	nt	nt	18%	nt	nt	nt
COc1ccc(CCN2C(=O)c3oc4ccc(F)cc4c(=O)c3C2c2ccc(C(C)(C)C)cc2)cc1 (stereo not drawn)	nt	nt	24%	nt	nt	nt
SMILES	Pf growth 48h	Pf growth 96h	AmpC inh detg	AMA1 RON2 block	HCV inh	AmpC no deterg
O=C(COC(=O)c1ccc(NS(=O)(=O)c2cccs2)cc1O)NCc1ccccc1	31%	8%	2%	-11%	-5%	-24%
Clc1ccc2nnnc(-c3ccccc3)c2c1	?	?	?	0%	4.5µM*	-15%
CCOc1ccc(NC(=O)CC2C(=O)N(c3ccccc3)C(=O)N2Cc2cccc(OC)c2)cc1 (stereo not drawn)	nt	nt	-1%	nt	nt	nt
CC1CC(C)CN(C(=O)CSC2=Nc3ccccc3C3=NC(Cc4c[nH]c5ccccc45)C(=O)N23)C1 (stereo not drawn)	nt	5.2µM*	-15%	-6%	-25%	13%
Cc1ccc(OCC(=O)Nc2ccc3nc(SCC(=O)N4CCOCC4)sc3c2)cc1	nt	nt	18%	nt	nt	nt
CC(=O)N1CCOCCOCCN(C(C)=O)CCOCCOCC1	35%	20%	7%	15%	4%	-5%
CCCCOC(=O)c1ccc(Nc2nc3ccc(C)cc3n3cnnc23)cc1	nt	nt	9%	nt	nt	nt
Cc1nn(CC(=O)N2CCN(C)CC2)c(=O)c2ccccc12	31%	7.4µM*	2%	-7%	15%	0%
O=C(c1ccc(NS(=O)(=O)c2cccs2)cc1)N1CCCCC1	16%	-2%	?	0%	2.8µM*	-11%
Cc1cccc(NS(=O)(=O)c2ccc3c(c2)CCN3C(=O)C2CC2)c1C	nt	nt	-6%	nt	nt	nt
CCOc1ccccc1C(=O)NC1CCNCC1	0%	13µM*	-9%	18%	4%	-41%
CCc1ccc(C(=O)OCC(=O)c2c(N)n(CC(C)C)c(=O)n(C)c2=O)cc1	?	13µM*	4%	-12%	?	80%
COc1ccc(CCNc2ncnc3sccc23)cc1OC	-25%	-26%	3%	-10%	?	-42%
Cc1cc(OCC(=O)NCC2CCC(C(=O)O)CC2)c2c(C)c(Cc3ccccc3)c(=O)oc2c1 (stereo not drawn)	12µM*	3.3µM*	-15%	-3%	-14%	15%
COc1ccc(N=C2SC(CC(=O)Nc3ccc(OC)cc3OC)C(=O)N2C)cc1 (stereo not drawn)	-13%	5%	-9%	-12%	-28%	70%
COc1ccc(CNC(=O)[C@H](C)N2C(=O)N3CCc4c([nH]c5ccccc45)[C@@]3(C)C2=O)cc1OC	?	8.3µM*	0%	-18%	3.5µM*	44%
CCCC(C)C(=O)Nc1nc(C)c(-c2csc(Nc3ccc(Cl)cc3)n2)s1 (stereo not drawn)	?	?	-1%	16%	-7%[8.37 µM]	-44%
COc1ccc(C(O)(C(C)C)C(CN2CCOCC2)c2ccccc2)cc1 (stereo not drawn)	?	0%	1%	-1%	?	160%
O=C(NNC(=O)c1ccc(Br)s1)c1ccc(F)c(S(=O)(=O)N2CCOCC2)c1	-12%	10µM*	5%	61%	13%	-28%
